Results on 50 compounds are retold here after PubChem BioAssay AID540256 (National Center for Advancing Translational Sciences (NCATS), 2011).

Among all 300,000 compounds or so, about 3,700 (1.2%) were called active. Inconclusive results (about 20%) are left out. For the sample, actives were picked, then their nearest neighbours and some compounds at random. Values without a mark were called inactive. Calls come from the whole dose curve; tested in HEK293 cells.
% is set by controls: 0 for no effect and ±100 for the full control effect; potency is the fitted concentration of half-maximal effect.

This assay can be described thus: qHTS for Inhibitors of binding or entry into cells for Lassa Virus. Note: nearly all actives have a fitted effect of over 50% in size. The conditions noted are these: Lassa virus pseudotype entry inhibition, cell reporter; series mostly up to 37.9 µM; activity change, negative = inhibition: at the top concentration. (In qHTS, concentration-response curves come from the screen itself.)
Regarding `CCOc1ccc(NC(=O)CCc2c(C)nn(-c3ccc(N4CCCC4)nn3)c2C)cc1`, the “activity change, negative = inhibition” value is 3.23% [at 46.1 µM].

Turning to `CN(C)c1ccc(NC(=S)N(CCc2ccccc2)C2CC(=O)N(c3c(Cl)cccc3Cl)C2=O)cc1` (stereo not given), the Potency was 3.55 µM (active).

For the compound `COc1ccc(CCN2C(=O)c3[nH]nc(-c4ccccc4O)c3C2c2ccc(C)cc2)cc1OC` (stereo not given), the Potency is 10 µM (active).

For `C/C(CC(=O)Nc1cccc(F)c1)=N\NC(=O)C(=O)NC1CCCCC1`, the “activity change, negative = inhibition” value was 3.34%.

Regarding `O=C(Nc1ccn(Cc2ccccc2F)n1)c1ccc(COc2ccc(Cl)cc2Cl)o1`, the Potency was 10 µM (active).

As for `CCc1nnc(SCc2c(F)cccc2Cl)c2cc3sccc3n12`, the “activity change, negative = inhibition” value is -13.9% [at 46.1 µM].

Take `CCN(CC)S(=O)(=O)c1ccc(N(C)Cc2cccc(OC)c2OC)nc1`: the “activity change, negative = inhibition” value is -66.7%.

Regarding `CCc1cc(C(N)=O)c(NC(=O)c2ccc(OC)cc2)s1`, the “activity change, negative = inhibition” value was 3.32%.

For `COc1ccc(-c2csc3ncnc(N4CCN(S(=O)(=O)c5ccccc5C#N)CC4)c23)cc1`, the “activity change, negative = inhibition” value is -7.67%.

Take `C=CCN(CC=C)S(=O)(=O)c1ccc(C(=O)Nc2sc3c(c2C(N)=O)CCCCC3)cc1`: the “activity change, negative = inhibition” value was -29.3%.

For the compound `CS(=O)(=O)Nc1ccc(C2=NN(S(C)(=O)=O)C(c3cccs3)C2)cc1` (stereo not given), the “activity change, negative = inhibition” value was -10.6%.

Take `Cn1nnc2cc(C(=O)NCCC3=CCCCC3)ccc21`: the Potency was 8.91 µM (active).

For `O=C(Nc1cccc(Br)c1)C1CC(=O)N(C2CCCC2)C1` (stereo not given), the “activity change, negative = inhibition” value is -5.96%.

As to `CCCC(=O)Nc1ccc(C(=O)N/N=C/c2ccc[nH]2)cc1`, the Potency was 10 µM (active).

Regarding `Cc1cc(C)c(C=NNc2nc3c([nH]2)c(=O)n(C)c(=O)n3C)c(C)c1`, the “activity change, negative = inhibition” value was -2.72% [at 46.1 µM].

`Oc1cc2c(cc1O)CN(C(=S)NCCc1ccc(Cl)cc1)CCC2`: the Potency is 11.6 µM (active).

Turning to `COC(=O)c1cc2nc(-c3ccccc3)cc(C(F)(F)F)n2n1`, the “activity change, negative = inhibition” value is -5.23%.

Turning to `CC1=NN(C(N)=S)C(=O)C1N=Nc1cc(Cl)ccc1Cl` (stereo not given), the “activity change, negative = inhibition” value is 13.6% [at 46.1 µM].

On to `Cn1c(C(=O)NCCN2CCc3ccccc3C2)cc2c(=O)[nH]c3ccccc3c21`, for which the Potency is 0.92 µM (active).

Take `CN(c1cccc(NC(=O)Nc2ccc(Cl)cc2)c1)S(C)(=O)=O`: the “activity change, negative = inhibition” value was -26.4%.

Turning to `O=C(CCC(=O)c1cccs1)NCc1ccccc1`, the “activity change, negative = inhibition” value is 8.14%.

`O=C(CSc1nnnn1C1CCCC1)N1CCCCC1`: the “activity change, negative = inhibition” value is 8.28% [at 46.1 µM].

For `O=C(CN(Cc1ccccc1)C(=O)CCC(=O)Nc1ccccn1)NCCc1ccccc1`, the “activity change, negative = inhibition” value was -18.6%.

Turning to `CCCOc1ccc(C(=O)CCC(=O)OC(C)C(=O)Nc2ccc(NC(C)=O)cc2)cc1` (stereo not given), the “activity change, negative = inhibition” value is 5.75% [at 46.1 µM].

For `O=C(Nc1ccc(-c2nc3cc(NC(=O)c4ccccc4Cl)ccc3o2)cc1)c1ccccc1Cl`, the “activity change, negative = inhibition” value is -18% [at 46.1 µM].

In the case of `CCOC(=O)c1csc(CCNC(=O)c2oc3c(Cl)cc(C)cc3c2C)n1`, the “activity change, negative = inhibition” value was 6.59%.

For `N#CCN(C(=O)COC(=O)C1CC2CCCC(C1)C2=O)c1ccccc1` (stereo not given), the “activity change, negative = inhibition” value was 0.703% [at 46.1 µM].

For `O=C(COc1ccccc1F)Nc1nc(-c2ccccn2)cs1`, the “activity change, negative = inhibition” value is -25.7% [at 46.1 µM].

For the compound `N#Cc1c(N)n(CCOC(=O)c2ccc(Cl)cc2)c2nc3ccccc3nc12`, the “activity change, negative = inhibition” value was 9.1%.

Consider `Cc1cccc(C(=O)Nc2nnc(Cc3c[nH]c4ccccc34)s2)c1`, for which the “activity change, negative = inhibition” value was 0.566%.

Regarding `Cc1cccc(N2CCN(C(=O)CCSCc3ccccc3F)CC2)c1C`, the “activity change, negative = inhibition” value is -19.8% [at 46.1 µM].

Regarding `O=C(N/C(=C/c1ccc(Cl)cc1)C(=O)N1CCCCC1)c1ccco1`, the “activity change, negative = inhibition” value is 4.09%.

As to `O=C(c1ccco1)n1nc(-c2ccc(Cl)cc2)nc1NCc1ccccc1`, the “activity change, negative = inhibition” value was 16.4% [at 46.1 µM].

`c1ccc2c(c1)C(=NC1CCCCC1)NC2=NC1CCCCC1`: the Potency is 13 µM (active).

Take `Cc1cc(S(=O)(=O)Nc2ccc(C(=O)NCC(c3ccco3)N3CCCC3)cc2)ccc1F` (stereo not given): the “activity change, negative = inhibition” value was 12.3% [at 46.1 µM].

Take `COc1ccccc1CNS(=O)(=O)c1cc(C(=O)NCc2ccccn2)c(Cl)cc1Cl`: the “activity change, negative = inhibition” value was -16.2%.

Turning to `CCOc1ccc(CNC(=O)CCc2c(C)nn(-c3ccc(N4CCCCC4)nn3)c2C)cc1`, the “activity change, negative = inhibition” value is -7.82% [at 46.1 µM].

For `CN(C)S(=O)(=O)c1cccc(NC(=O)COC(=O)/C=C/c2cccs2)c1`, the “activity change, negative = inhibition” value is -1.32%.

On to `CC(/C=C/c1ccccc1)=N\NC(=O)C1CC1(C)c1ccccc1` (stereo not given), for which the Potency is 1.03 µM (active).

For the compound `CC(=O)c1c(C)[nH]c(C(=O)N2CCN(S(=O)(=O)c3ccc(F)c(F)c3)CC2)c1C`, the “activity change, negative = inhibition” value is -4.88%.

With `O=C(Nc1ccccc1Cl)O/N=C(/c1ccccc1)c1ccccn1`, the “activity change, negative = inhibition” value was -5.93%.

Turning to `CC(C)Oc1ccc(NC(=O)c2cc3ccccc3o2)cc1`, the “activity change, negative = inhibition” value is 8.89% [at 46.1 µM].

On to `CCOc1ccc(S(=O)(=O)Nc2ccc(OC)nc2)cc1`, for which the “activity change, negative = inhibition” value is -16% [at 46.1 µM].

For the compound `CC1CCN(C2=NC(=O)/C(=C/c3ccc(O)cc3)S2)CC1`, the “activity change, negative = inhibition” value is -27.1%.

Turning to `CCOc1ccc(NC(=O)COC(=O)C2CCC(=O)N2)c([N+](=O)[O-])c1` (stereo not given), the “activity change, negative = inhibition” value was 19.8%.

In the case of `CN(c1ccccc1)S(=O)(=O)c1cccc(C(=O)NNC(=O)c2ccncc2)c1`, the “activity change, negative = inhibition” value was 2.82% [at 46.1 µM].

As for `C/C(=N\NC(=O)Cc1ccc(Cl)cc1)c1ccccn1`, the Potency was 8.2 µM (active).

As to `COc1cccc2sc(NNC(=O)c3nc4ccccc4s3)nc12`, the “activity change, negative = inhibition” value was -3.86%.

Consider `Cc1c[n+]([O-])ccc1[N+](=O)[O-]`, for which the “activity change, negative = inhibition” value is 7.49% [at 46.1 µM].

As for `COc1ccc(C2=NOC3(CC(=O)N(c4ccc(C)cc4)C3=O)C2)cc1` (stereo not given), the “activity change, negative = inhibition” value is 5.87%.
